PubChem BioAssay AID431 (Sanford-Burnham Center for Chemical Genomics, 2006)
In all, about 63,000 compounds went through this assay and about 1,100 (1.7%) were called active.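 How the source made its calls: active means compounds whose percent cytotoxicity in the single-dose primary screen, scaled between solvent and toxic-drug controls, exceeds 50; inactive means the rest.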 For the sample, actives were picked, then their nearest neighbours and some compounds at random. Potency and affinity values are given separately.

Assay: cytotoxicity in KRAS-transformed pancreatic duct cells, primary screen, cell-based, fluorescence, HTS (AID 431);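 further: 0% = DMSO solvent wells and 100% = doxorubicin-treated wells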
Conditions: HPDE-C7K KRASV12 cells, Alamar Blue viability, 48 h; at 10 µM; active compounds read high

Structure (SMILES) | cytotoxicity
COc1ccc(-c2nc3c(c(=O)n(C)c(=O)n3C)n2CC2CC(c3ccccc3)=NO2)cc1OC (centres undefined) | 53.3% (active)
COc1cccc(N2CC(O)=C(c3nc4ccccc4c(=O)[nH]3)C2=N)c1 | 28% (inactive)
O=C(NCCCN1CCCC1=O)C1CCN(S(=O)(=O)N2CCOCC2)CC1 | -9.6% (inactive)
COc1cccc2sc(Nc3nnc(-c4cccs4)o3)nc12 | 59.6% (active)
O=S(=O)(Nc1cccc2ncccc12)c1cccs1 | 25.3% (inactive)
COCCOC(=O)c1[nH]c2c(c1C)C(=O)CC(c1ccc(F)cc1)C2 (centres undefined) | 5.3% (inactive)
OCCN1CCN(c2ncnc3c2sc2nc(N4CCOCC4)c4c(c23)CCC4)CC1 | 39.9% (inactive)
COc1ccccc1NC(=O)N(Cc1ccco1)Cc1cc2cc(C)cc(C)c2[nH]c1=O | 74.7% (active)
COc1cc(SC)ccc1C(=O)Nc1ccccc1C#N | 28.3% (inactive)
CC(C)CCn1c(SCC(N)=O)nc2c1c(=O)n(C)c(=O)n2C | -10.1% (inactive)
O=C(Nc1ccccc1C(=O)O)c1ncn[nH]1 | -10% (inactive)
CCCNC(=O)Nc1cc(OCC)c(N2CCOCC2)cc1OCC | 2.8% (inactive)
O=C(CSc1nnc(Cc2ccccc2)o1)N1CCc2ccccc21 | -9.6% (inactive)
Cc1nc(C)c(C(=O)NCc2ccc(Cl)cc2)o1 | -5.4% (inactive)
COc1ccc(CCNC(=O)c2cnn3cccnc23)cc1OC | -0.5% (inactive)
N#Cc1nc(COc2ccc(-c3ccccc3)cc2)oc1NCc1cccnc1 | 83.1% (active)
CCOC(=O)n1ccc(C(=O)Nc2ccccc2F)n1 | -9.8% (inactive)
CCN(CC)S(=O)(=O)c1ccc(OCC(=O)NCc2ccccc2)cc1 | 7.9% (inactive)
OC(COCc1cccs1)CN1CCN(c2ccccn2)CC1 (centres undefined) | 2.8% (inactive)
Cc1ccc(-c2noc(CN(C(=O)CCN3C(=O)c4ccccc4C3=O)C(C)C)n2)cc1 | -8.2% (inactive)
Cc1c(/C=N/n2cnnc2)c2ccccc2n1CCOc1ccccc1 | 43.4% (inactive)
COc1ccccc1OCCNC(=O)c1cccs1 | -0.7% (inactive)
O=c1[nH]c(C(F)(F)F)nc2ccccc12 | -18.7% (inactive)
O=C1CC(c2cccc(Cl)c2)Cc2nc(N3CCOCC3)ncc21 (centres undefined) | -18.3% (inactive)

Structure (SMILES) | cytotoxicity
CCc1cc(C(=O)COc2ccccc2F)c(O)cc1O | -13.8% (inactive)
Cn1c(COc2ccccc2)nnc1SCC(=O)Nc1ccc2c(c1)OCO2 | 9.4% (inactive)
O=C(O)C1CCCCC1C(=O)Nc1ccc(Cl)cc1Cl (centres undefined) | -0.5% (inactive)
CC(C)(C)N1C(=O)Cc2c1nc(N)c1c(N)nc(N3CCCCC3CO)c(C#N)c21 (centres undefined) | 59.9% (active)
Cn1c(NCc2ccco2)nc2c1c(=O)n(Cc1ccc(Cl)c(Cl)c1)c(=O)n2C | 8.9% (inactive)
CCCC(=O)n1nc(-c2ccco2)nc1SCc1ccccc1 | 2.3% (inactive)
c1ccc2c(c1)nc(N1CCOCC1)c1c3ccccc3[nH]c21 | -52.3% (inactive)
CNC(=O)c1ccc(N(Cc2ccccc2C)S(C)(=O)=O)cc1 | 2.8% (inactive)
COc1cc(-c2c(C#N)c(N)nc3c2CCCC3)ccc1O | -23.5% (inactive)
O=C(NCc1ccco1)c1cccc2ccccc12 | -9% (inactive)
COc1ccccc1-c1nnc(Nc2nc3c(OC)cccc3s2)o1 | 56.1% (active)
O=C1c2ccccc2-c2onc3ccc(NCCCn4ccnc4)c1c23 | 27.5% (inactive)
Cc1ccc(C(=O)/C=C/Nc2cccc(O)c2)cc1 | 60.9% (active)
O=C(CN1CCN(Cc2ccccc2Cl)C1=O)N1CCCCCC1 | -10.9% (inactive)
O=C(CSc1nc(-c2ccco2)cc(C(F)(F)F)n1)Nc1cccnc1 | -0.8% (inactive)
C=C(C)COc1ccc(-c2nc(N)ncc2Oc2ccccc2OCC)c(O)c1 | 18.1% (inactive)
c1ccc2c(c1)nc(Nc1ccc3c(c1)OCO3)c1nnnn12 | -10.2% (inactive)
Nc1c(C(=O)NCCN2CCOCC2)c2nc3ccccc3nc2n1-c1ccccc1 | -0.8% (inactive)
COC(=O)c1sc(N)c(C(=O)OC)c1COC(=O)c1c(C)noc1C | 56.4% (active)
CCOC(=O)CSc1nc2cc(C)ccc2cc1C#N | -2.4% (inactive)
Cc1cc(C)c2c(=O)n(CC(=O)NCCCN3CCOCC3)sc2n1 | 20.5% (inactive)
CC(C)Oc1ccc2c(=O)c(-c3ccccc3)coc2c1 | 53.7% (active)
CCOC(=O)c1c(C)oc2c1c(C(c1cccnc1)N1CCN(C)CC1)c(O)c1ccccc12 (centres undefined) | 125% (active)
COc1ccccc1NC(=O)C1=C(C)NC(SCC(=O)c2ccccc2)=C(C#N)C1c1ccco1 (centres undefined) | 27.2% (inactive)

Structure (SMILES) | cytotoxicity
Cc1ccc2cc(CN(Cc3ccc(F)cc3)Cc3nnnn3C3CCCC3)c(=O)[nH]c2c1 | 31.6% (inactive)
Cc1ccc(-c2nnc3n2N=C(c2ccccc2)CS3)cc1 | -2.4% (inactive)
Cc1ccc2cc3c(N)c(C(=O)N4CCOCC4)sc3nc2c1 | -10.3% (inactive)
N#Cc1nc(-c2ccco2)oc1NCc1ccc(F)cc1 | 10.2% (inactive)
CC(C)OC(=O)c1cc(=O)[nH]c2ccccc12 | 13.4% (inactive)
COc1ccccc1C1=NOC(Cn2c(=O)c3c(ncn3C)n(C)c2=O)C1 (centres undefined) | -17.3% (inactive)
COCCNC(=O)CN1CCC(NC(=O)Nc2ccccc2)CC1 | -1% (inactive)
CC1N=C2c3ccccc3N=C(SCc3cc(=O)n4cc(Cl)ccc4n3)N2C1=O (centres undefined) | 5.7% (inactive)
CCc1nc(C)ccc1OCC(=O)O | -10.4% (inactive)
CCOC(=O)c1ccc(N2C(=O)CC(NC3CCN(C(=O)c4ccc(F)cc4)CC3)C2=O)cc1 (centres undefined) | -19.3% (inactive)
CC(C)N1CC=C2C(C#N)=C(N)C(C#N)(C#N)C(c3ccccc3)C2C1 (centres undefined) | 27.9% (inactive)
Cc1cc(NC(=O)NC(=O)c2cccc(OC(F)(F)C(F)F)c2)n[nH]1 | -3.6% (inactive)
CN(C)c1ccc(C2C=C(c3ccc(Cl)cc3OC(F)F)Nc3ncnn32)cc1 (centres undefined) | 50.9% (active)
COc1ccccc1NC(=O)N(Cc1ccco1)Cc1cc2c(C)ccc(C)c2[nH]c1=O | 33.2% (inactive)
CC(=O)OC1CC2(C)C(=O)CCC2C2CCc3cc(O)ccc3C12 (centres undefined) | -12.1% (inactive)
CCOc1cccc(C(=O)Nc2ccc(N3CCN(S(C)(=O)=O)CC3)cc2)c1 | -10% (inactive)
COc1ccc(C)cc1NC(=O)c1ccc(S(=O)(=O)N2CCOCC2)cc1 | -1.3% (inactive)
CC1CCCN(c2nc3ccccc3nc2C(C#N)S(=O)(=O)c2ccccc2)C1 (centres undefined) | 47.8% (inactive)
CCCc1nc(N2CCCC2)c(C#N)c2c1CCCC2 | 87.9% (active)
Clc1ccc(-c2nnc(-c3ccc(Br)o3)o2)c(Cl)c1 | 19.1% (inactive)
Cc1ccc(N2C(=O)CSC23C(=O)Nc2ccccc23)cc1 (centres undefined) | -5.4% (inactive)
Clc1ccc(-c2nnc(-c3ccccc3Cl)o2)cc1 | 13.7% (inactive)
COC(=O)c1c(NC(=O)c2cccs2)sc2c1CCC(C)C2 (centres undefined) | 5.5% (inactive)
CCSc1nnc(NC(=O)CSc2nnc(Cc3cccn3C)n2-c2ccc(F)cc2)s1 | 49.5% (inactive)

Structure (SMILES) | cytotoxicity
COc1ccc2c(c1)OC(O)(C(F)(F)F)CC2=O (centres undefined) | -1.5% (inactive)
CC1(C(=O)NC2CCCC2)CCC(=O)N1CCC1=CCCCC1 (centres undefined) | -21.1% (inactive)
Cc1cc(N2C3CCC2CC(O)(c2ccc(F)cc2)C3)nc(-c2ccccc2)n1 (centres undefined) | 76.5% (active)
Cc1cc(-c2ccccc2)nc(N2CCN(c3ccccn3)CC2)n1 | 5.4% (inactive)
Cc1c(-c2nc(N)nc(Nc3ccc(F)cc3)n2)oc2ccccc12 | 12% (inactive)
COc1cc2[nH]c(=O)n(CCCCCC(=O)NCCCN3CCC(C)CC3)c(=O)c2cc1OC | -6.7% (inactive)
COc1ccc(-n2nnnc2-c2cccc(OC)c2)cc1 | 60.7% (active)
Cc1nn(C)c(C)c1S(=O)(=O)N1CCCC(C(=O)NC2CCCCC2)C1 (centres undefined) | -4.9% (inactive)
CCn1c(SCC(=O)N2CCc3ccccc32)nnc1-c1ccncc1 | -9.5% (inactive)
Cc1nc2c(C(=O)O)cnn2c(C)c1Cc1ccccc1F | -2.2% (inactive)
Cc1ccnc(SCC(=O)Nc2oc(-c3ccccc3)c(-c3ccccc3)c2C#N)n1 | 29.2% (inactive)
CCOC(=O)CSc1nc2ccccc2c(=O)n1Cc1ccco1 | -3% (inactive)
COc1ccc(C(=O)CSc2nnc(-c3ccccn3)n2Cc2ccco2)cc1 | 5% (inactive)
COC(=O)COc1ccc(S(=O)(=O)NCCC2=CCCCC2)cc1 | -11.9% (inactive)
O=C(c1cccc(F)c1)N1CCN(c2cccc(Cl)c2)CC1 | 26.8% (inactive)
CCC1CCCCN1S(=O)(=O)c1ccc(C(=O)Nc2nnc(-c3ccccc3Cl)o2)cc1 (centres undefined) | 76.1% (active)
COc1cccc(OCc2nc3ccccc3[nH]2)c1 | 10.6% (inactive)
CCn1c(COc2ccccc2)nnc1SCC(=O)C(C)(C)C | 16.4% (inactive)
C#CCSC1=C(C#N)C(c2cccs2)C(C(=O)OCC)=C(C)N1 (centres undefined) | 53.6% (active)
CCOc1ccc(C(=O)COC(=O)CC)cc1 | -1.3% (inactive)
COc1cc(OC)cc(-c2nnc(Nc3nc4c(F)cccc4s3)o2)c1 | 5.5% (inactive)
COc1ccccc1NS(=O)(=O)c1ccc(NC(C)=O)cc1 | 1.6% (inactive)
